Assay results taken from PubChem BioAssay (NCATS).
Inconclusive results are not listed. Calls of active or inactive are those of the source. The call rests on the fitted dose curve; in most records, active means well fitted inhibition curve with a large enough effect; inconclusive means small, poorly fitted or top-dose-only effect; inactive means flat fitted curve, though single readings scatter.

Legend:
CRL-7250 = normal cell line; test: Cytotoxic Profiling of Annotated Libraries Using Quantitative High-Throughput Screening (AID 1296008); conditions: Five cell lines viability, CellTiter-Glo ATP luminescence, 48-72 h; active compounds read low; on max response: on the % scale 0 is the no-effect control and ±100 the full control effect
Outline: (§1)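 Cytotoxicity was measured as CellTiter-Glo ATP luminescence, read after 10 min at room temperature. Compound treatment of the cells lasted 48 or 72 hr at 37 degrees Celsius in a qHTS format.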

HEK293 = test: as above; conditions: Five cell lines viability, CellTiter-Glo ATP luminescence, 48-72 h; active compounds read low
Outline: as §1

HaCat = test: as above; conditions: Five cell lines viability, CellTiter-Glo ATP luminescence, 48-72 h; active compounds read low
Outline: as §1

KB-3-1 = test: as above; conditions: Five cell lines viability, CellTiter-Glo ATP luminescence, 48-72 h, active compounds read low
Outline: as §1

PC49 = test: qHTS profiling for inhibitors of Plasmodium falciparum proliferation (AID 504749);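 further: 0% = DMSO vehicle and full inhibition = artemisinin control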; conditions: P. falciparum in erythrocytes, SYBR Green DNA, 72 h; series mostly up to 28.7 µM
Outline: (§2)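 Three-day growth assay of blood-stage parasites in erythrocytes (0.3% parasitemia, 2.5% hematocrit) at 37 C, 5% CO2, quantified by SYBR Green DNA staining after overnight detergent lysis.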

SC27B = test: as above; conditions: P. falciparum in erythrocytes, SYBR Green DNA, 72 h; series mostly up to 28.7 µM
Outline: as §2

TAB109 = test: as above; conditions: P. falciparum in erythrocytes, SYBR Green DNA, 72 h; series mostly up to 28.7 µM
Outline: as §2

TAB113 = test: as above; conditions: P. falciparum in erythrocytes, SYBR Green DNA, 72 h; series mostly up to 28.7 µM
Outline: as §2

TAB165 = test: as above; conditions: P. falciparum in erythrocytes, SYBR Green DNA, 72 h; series mostly up to 28.7 µM
Outline: as §2

W2 = test: as above; conditions: P. falciparum in erythrocytes, SYBR Green DNA, 72 h; series mostly up to 28.7 µM
Outline: as §2
Further: nearly all actives have a fitted effect of over 60% in size.

C[C@@H](c1ncncc1F)C(O)(Cn1cncn1)c1ccc(F)cc1F (stereo partly specified)
inactive: max response (CRL-7250) -4.65% | max response (HEK293) 2.6% | outcome (HaCat) | max response (KB-3-1) -2.08%

COCC(=O)Nc1c(I)c(C(=O)NCC(O)CO)c(I)c(C(=O)N(C)CC(O)CO)c1I (stereo unspecified)
inactive: max response (CRL-7250) -2.09% | max response (HEK293) -5.16% | outcome (HaCat) | max response (KB-3-1) 11.7%

Cn1cc(C(=O)[C@@H]2CCc3nc[nH]c3C2)c2ccccc21
inactive: outcome (CRL-7250) | max response (HEK293) 3.07% | outcome (HaCat) | max response (KB-3-1) -12.7%

C[n+]1ccccc1/C=N/O
inactive: max response (CRL-7250) -2.33% | max response (HEK293) -5.72% | outcome (HaCat) | max response (KB-3-1) -1.46%

COC(=O)c1ccccc1C(=O)c1ccc(OCCN2CCCCC2)cc1
inactive: Potency (PC49) | Potency (SC27B) | Potency (TAB109) | Potency (TAB113) | Potency (TAB165) | max response (CRL-7250) -2.25% | outcome (HEK293) | max response (HaCat) -0.875% | max response (KB-3-1) -16%

C[N+](C)(C)CC(O)CC(=O)[O-] (stereo unspecified)
inactive: max response (CRL-7250) -9.06% | max response (HEK293) -5.18% | max response (HaCat) 4.86% | max response (KB-3-1) -5.76%

O=C(/C=C/c1ccc(O)c(O)c1)O[C@@H]1C[C@@](OC(=O)/C=C/c2ccc(O)c(O)c2)(C(=O)O)C[C@@H](O)[C@@H]1O
inactive: max response (CRL-7250) -6.43% | max response (HEK293) -4.83% | outcome (HaCat) | max response (KB-3-1) -0.0821%

COc1ccc(-c2cc(=O)c3c(O)cc(O[C@@H]4O[C@H](CO[C@@H]5O[C@@H](C)[C@H](O)[C@@H](O)[C@H]5O)[C@@H](O)[C@H](O)[C@H]4O)cc3o2)cc1O
inactive: max response (CRL-7250) -26.4% | outcome (HEK293) | max response (HaCat) -10.9% | max response (KB-3-1) -15.8%

O=C1CC[C@@H](C(=O)O)N1
inactive: Potency (PC49) | Potency (SC27B) | Potency (TAB109) | Potency (TAB113) | Potency (TAB165) | max response (CRL-7250) 1.58% | outcome (HEK293) | max response (HaCat) 4.13% | max response (KB-3-1) 18.1%

CC(=O)N(CC(O)CN(C(C)=O)c1c(I)c(C(=O)NCC(O)CO)c(I)c(C(=O)NCC(O)CO)c1I)c1c(I)c(C(=O)NCC(O)CO)c(I)c(C(=O)NCC(O)CO)c1I (stereo unspecified)
inactive: max response (CRL-7250) -0.159% | max response (HEK293) -0.57% | max response (HaCat) -14.3% | max response (KB-3-1) 0.0705%

C/C=C/C(=O)N(CC)c1ccccc1C
inactive: max response (CRL-7250) -6.75% | max response (HEK293) 0.227% | max response (HaCat) 0.376% | max response (KB-3-1) 21.1%

NNc1nnc(NN)c2ccccc12
inactive: Potency (PC49) | Potency (SC27B) | Potency (TAB109) | Potency (TAB113) | Potency (TAB165) | max response (CRL-7250) 4.89% | max response (HEK293) -11.7% | max response (HaCat) 3.01% | max response (KB-3-1) -5.02%

NS(=O)(=O)c1ccc(C(=O)O)cc1
inactive: Potency (PC49) | Potency (SC27B) | Potency (TAB109) | Potency (TAB113) | Potency (TAB165) | Potency (W2) | max response (CRL-7250) -10.9% | max response (HEK293) -0.608% | outcome (HaCat) | max response (KB-3-1) 9.5%

Cc1cccc(Nc2ccccc2C(=O)O)c1C
inactive: Potency (PC49) | Potency (SC27B) | Potency (TAB109) | Potency (TAB113) | Potency (TAB165) | Potency (W2) | max response (CRL-7250) 0.921% | max response (HEK293) -1.57% | outcome (HaCat) | max response (KB-3-1) 3.77%

CC(=O)Nc1ccc(OCCOCCOc2ccc(NC(C)=O)cc2)cc1
inactive: Potency (PC49) | Potency (SC27B) | Potency (TAB109) | Potency (TAB113) | Potency (TAB165) | Potency (W2) | max response (CRL-7250) 0.416% | outcome (HEK293) | max response (HaCat) 3.25% | max response (KB-3-1) -2.03%

OCc1ccc(Cl)cc1Cl
inactive: Potency (PC49) | Potency (SC27B) | Potency (TAB109) | Potency (TAB113) | Potency (TAB165) | Potency (W2) | outcome (CRL-7250) | max response (HEK293) -6.19% | outcome (HaCat) | max response (KB-3-1) -1.05%

NCC1CCC(C(=O)Oc2ccc(CCC(=O)O)cc2)CC1 (stereo unspecified)
inactive: Potency (PC49) | Potency (SC27B) | Potency (TAB109) | Potency (TAB113) | Potency (TAB165) | Potency (W2) | max response (CRL-7250) -11.6% | max response (HEK293) -1.47% | outcome (HaCat) | max response (KB-3-1) -7.85%

NS(=O)(=O)c1cc(-c2nn[nH]n2)c(NCc2cccs2)cc1Cl
inactive: Potency (PC49) | Potency (SC27B) | Potency (TAB109) | Potency (TAB113) | Potency (TAB165) | Potency (W2) | max response (CRL-7250) 1.54% | outcome (HEK293) | max response (HaCat) -8.31% | max response (KB-3-1) -9.88%

Cc1ccc(C(C)C)c(O)c1
inactive: Potency (PC49) | Potency (SC27B) | Potency (TAB109) | Potency (TAB113) | Potency (TAB165) | Potency (W2) | outcome (CRL-7250) | max response (HEK293) 3.73% | outcome (HaCat) | max response (KB-3-1) 18.3%

O=C(O)Cc1ccc(CCNS(=O)(=O)c2ccc(Cl)cc2)cc1
inactive: Potency (PC49) | Potency (SC27B) | Potency (TAB109) | Potency (TAB113) | Potency (TAB165) | Potency (W2) | max response (CRL-7250) 2.04% | max response (HEK293) -7.16% | outcome (HaCat) | max response (KB-3-1) 0.272%

CC(=O)SC[C@@H](Cc1ccccc1)C(=O)NCC(=O)OCc1ccccc1
inactive: Potency (PC49) | Potency (SC27B) | Potency (TAB109) | Potency (TAB113) | Potency (TAB165) | Potency (W2) | outcome (CRL-7250) | max response (HEK293) -5.72% | outcome (HaCat) | max response (KB-3-1) 6.03%

Cc1ncc(CO)c(CN)c1O
inactive: Potency (PC49) | Potency (SC27B) | Potency (TAB109) | Potency (TAB113) | Potency (TAB165) | max response (CRL-7250) -0.831% | max response (HEK293) -5.62% | max response (HaCat) -4.24% | max response (KB-3-1) -2%

CCCCCCCCCCC(CO)CCCCCCCC (stereo unspecified)
inactive: Potency (PC49) | Potency (SC27B) | Potency (TAB109) | Potency (TAB113) | Potency (TAB165) | max response (CRL-7250) -6.12% | outcome (HEK293) | max response (HaCat) -2.15% | max response (KB-3-1) 12.2%

CCN(CC)CC1CCCCN1CC(=O)N1c2ccccc2C(=O)Nc2cccnc21 (stereo unspecified)
inactive: Potency (PC49) | Potency (SC27B) | Potency (TAB109) | Potency (TAB113) | Potency (TAB165) | Potency (W2) | max response (CRL-7250) -4.06% | max response (HEK293) 4.03% | outcome (HaCat) | max response (KB-3-1) 6.89%
